Measurements taken from the supplement of paper PMC9694430.
Where a name gives a salt, the structure may show the parent alone.

Legend:
Test in all cases: thermal shift delta Tm vs DMSO control; higher = stronger stabilization (binding)
Conditions in all cases: 12.5 µM; protein concentration 2 µM
[1] = system: LOC_OS02G45750-cb003
Outline: (§1)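 Compounds dissolved in DMSO were added to purified rice kinase domain constructs, which had been expressed in E. coli, for differential scanning fluorimetry. Each well held 19.5 μl of 2 μM kinase in 100 mM potassium phosphate pH 7.5, 150 mM NaCl, 10% glycerol and 5 × SYPRO Orange. Fluorescence was followed from 25°C to 95°C at a rate of 0.05°C/s. Shifts in Boltzmann-fitted melting temperature are triplicate means relative to DMSO-only protein.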

[2] = system: LOC_OS02G54510-cb004
Outline: as §1

[3] = system: LOC_OS03G04050-cb001
Outline: as §1

[4] = system: LOC_OS03G12390-cb001
Outline: as §1

[5] = system: LOC_OS03G27990-cb004
Outline: as §1

[6] = system: LOC_OS03G50450-cb001
Outline: as §1

[7] = system: LOC_OS03G50810-cb003
Outline: as §1

[8] = system: LOC_OS04G35114-cb001
Outline: as §1

[9] = system: T1, LOC_OS04G38480-cb003
T1 sequence (whole entry): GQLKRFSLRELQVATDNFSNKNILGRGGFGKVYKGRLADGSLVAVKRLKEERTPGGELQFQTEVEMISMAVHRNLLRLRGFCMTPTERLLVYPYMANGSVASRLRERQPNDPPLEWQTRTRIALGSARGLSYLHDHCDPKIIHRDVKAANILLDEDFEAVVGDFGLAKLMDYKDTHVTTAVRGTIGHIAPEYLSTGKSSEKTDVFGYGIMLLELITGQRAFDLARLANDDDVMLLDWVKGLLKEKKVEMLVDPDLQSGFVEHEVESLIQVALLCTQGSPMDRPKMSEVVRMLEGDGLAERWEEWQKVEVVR
Outline: as §1

[10] = system: T2, LOC_OS04G41100-cb001
T2 sequence (whole entry): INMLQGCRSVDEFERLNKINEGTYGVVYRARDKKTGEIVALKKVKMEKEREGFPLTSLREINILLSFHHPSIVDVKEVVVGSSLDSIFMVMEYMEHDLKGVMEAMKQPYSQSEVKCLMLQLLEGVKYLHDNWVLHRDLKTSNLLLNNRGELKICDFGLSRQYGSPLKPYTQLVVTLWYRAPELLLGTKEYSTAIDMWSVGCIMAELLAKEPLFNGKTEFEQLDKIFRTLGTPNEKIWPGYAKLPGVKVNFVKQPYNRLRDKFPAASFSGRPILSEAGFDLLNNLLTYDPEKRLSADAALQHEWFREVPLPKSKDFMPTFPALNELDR
Outline: as §1

[11] = system: LOC_OS04G57630-cb004
Outline: as §1

[12] = system: LOC_OS05G07850-cb002
Outline: as §1

[13] = system: LOC_OS05G16824-cb004
Outline: as §1

[14] = system: LOC_OS05G28520-cb001
Outline: as §1

[15] = system: LOC_OS05G30820-cb001
Outline: as §1

[16] = system: LOC_OS05G43570-cb004
Outline: as §1

[17] = system: LOC_OS06G16330-cb003
LOC_OS06G16330-cb003, sequence (as listed by the source): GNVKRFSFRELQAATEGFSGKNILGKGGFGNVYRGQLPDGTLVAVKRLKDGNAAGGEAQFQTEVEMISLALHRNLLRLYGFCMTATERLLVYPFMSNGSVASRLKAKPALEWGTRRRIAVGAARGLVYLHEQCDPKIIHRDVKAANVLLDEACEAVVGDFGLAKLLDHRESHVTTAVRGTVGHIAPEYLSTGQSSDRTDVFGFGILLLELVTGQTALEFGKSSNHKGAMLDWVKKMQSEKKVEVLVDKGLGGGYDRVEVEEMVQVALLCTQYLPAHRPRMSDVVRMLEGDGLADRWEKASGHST
Outline: as §1

[18] = system: T3, LOC_OS06G22820-cb001
T3 sequence (whole entry): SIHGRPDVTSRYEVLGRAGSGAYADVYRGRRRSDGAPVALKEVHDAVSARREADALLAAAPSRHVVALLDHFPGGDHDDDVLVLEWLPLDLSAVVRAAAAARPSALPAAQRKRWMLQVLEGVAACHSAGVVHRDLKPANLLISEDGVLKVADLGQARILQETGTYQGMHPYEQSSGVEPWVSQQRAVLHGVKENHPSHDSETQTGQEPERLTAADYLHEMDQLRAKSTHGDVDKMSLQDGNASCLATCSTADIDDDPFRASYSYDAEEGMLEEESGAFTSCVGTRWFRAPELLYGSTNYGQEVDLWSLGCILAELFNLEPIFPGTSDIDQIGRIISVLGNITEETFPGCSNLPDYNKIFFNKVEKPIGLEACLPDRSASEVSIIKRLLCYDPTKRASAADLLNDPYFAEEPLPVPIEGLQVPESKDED
Outline: as §1

[19] = system: LOC_OS07G06570-cb004
Outline: as §1

[20] = system: LOC_OS07G07230-cb001
Outline: as §1

Row | Compound | thermal shift delta Tm [1] | thermal shift delta Tm [2] | thermal shift delta Tm [3] | thermal shift delta Tm [4] | thermal shift delta Tm [5] | thermal shift delta Tm [6] | thermal shift delta Tm [7] | thermal shift delta Tm [8] | thermal shift delta Tm [9] | thermal shift delta Tm [10] | thermal shift delta Tm [11] | thermal shift delta Tm [12] | thermal shift delta Tm [13] | thermal shift delta Tm [14] | thermal shift delta Tm [15] | thermal shift delta Tm [16] | thermal shift delta Tm [17] | thermal shift delta Tm [18] | thermal shift delta Tm [19] | thermal shift delta Tm [20]
1 | O=C(Nc1cccc(Nc2ncc(Br)c(NCCc3cnc[nH]3)n2)c1)N1CCCC1 | 9.57 °C | 1.18 °C | 0.77 °C | 2.81 °C | 1.73 °C | 6.39 °C | 5.57 °C | 5.16 °C | 2.86 °C | 2.52 °C | 7.51 °C | 10.4 °C | 13.2 °C | -0.09 °C | 6.02 °C | 0.65 °C | 8.57 °C | 0.67 °C | 0.48 °C | 1.02 °C
2 | CNC(=O)c1cc(COc2nnc(Nc3ccc(Cl)cc3)c3ccoc23)ccn1 [Telatinib] | 0.27 °C | 0.15 °C | 0.24 °C | -0.25 °C | 0.21 °C | 0.19 °C | 0.38 °C | 0.7 °C | 1.95 °C | 1.53 °C | 0.3 °C | 0.35 °C | -3.58 °C | 0.37 °C | 0.56 °C | 0.21 °C | -0.23 °C | 0.39 °C | 0.17 °C | 0.1 °C
3 | Oc1c2ccccc2c2c3c(cccc13)N=N2 | 8.26 °C | 0.51 °C | 0.73 °C | 5.6 °C | 3.39 °C | 2.66 °C | 2.79 °C | 6.42 °C | 2.04 °C | 1.69 °C | 2.27 °C | 9.83 °C | 9.67 °C | 0.7 °C | 1.62 °C | 1 °C | 5.84 °C | 0.87 °C | 1.14 °C | -0.13 °C
4 | O=S(=O)(NCCNC/C=C/c1ccc(Br)cc1)c1cccc2cnccc12 | 0.56 °C | 0.32 °C | 0.25 °C | 0.22 °C | 0.02 °C | 0.46 °C | 0.01 °C | 0.54 °C | 0.79 °C | 0.63 °C | -0.1 °C | 2.68 °C | -0.59 °C | -0.13 °C | 0.53 °C | 0.62 °C | 0.87 °C | 0.31 °C | 1.14 °C | 0.17 °C
5 | Cc1cc(Nc2nc(N[C@@H](C)c3ccc(F)cc3)c(C#N)cc2F)n[nH]1 | 4.55 °C | 2.52 °C | 0.11 °C | 4.41 °C | 0.57 °C | 1.39 °C | 4.44 °C | 1.88 °C | 2.31 °C | 1.28 °C | 0.47 °C | 11.9 °C | 8.62 °C | -0.1 °C | 1.2 °C | 0.67 °C | 8.11 °C | -0.41 °C | 0.19 °C | 0.12 °C
6 | Cc1cc(F)c(Nc2ncnc3cc(OCc4ccccc4)ccc23)cc1O | 0.78 °C | 0.36 °C | 0.9 °C | 0.2 °C | 0.83 °C | 1.28 °C | 0.71 °C | 1.12 °C | 1.35 °C | -0.11 °C | -0.1 °C | 1.29 °C | -1.22 °C | 1.19 °C | 0.76 °C | 1.17 °C | -0.11 °C | 1.28 °C | 2.49 °C | 0.37 °C
7 | O=C(Nc1cnn2ccc(N3CCC[C@@H]3c3cc(F)ccc3F)nc12)N1CC[C@H](O)C1 [Larotrectinib (LOXO-101) sulfate] | 1.75 °C | 0.37 °C | 0.11 °C | -0.11 °C | 0.01 °C | 0.17 °C | 0.5 °C | 1.91 °C | 1.2 °C | 0.27 °C | -0.61 °C | 5.23 °C | 0.04 °C | 0.01 °C | 0.53 °C | 0.03 °C | 2.16 °C | 0.35 °C | 0.63 °C | 0.56 °C
8 | CC(=O)O/N=C1/C(c2c(O)[nH]c3cc(Br)ccc23)=Nc2ccccc21 [BIO-acetoxime] | 9.18 °C | 2.31 °C | 1.28 °C | -0.22 °C | 0.36 °C | -0.71 °C | 5.4 °C | 5.86 °C | -0.03 °C | 0.88 °C | 0.24 °C | 7.48 °C | 4.45 °C | -0.58 °C | 1.03 °C | -0.53 °C | 2.52 °C | -0.05 °C | 0 °C | 0.92 °C
9 | C[C@H]1[C@H](C)CC[C@]2(C(=O)O)CC[C@]3(C)C(=CC[C@@H]4[C@@]5(C)C[C@@H](O)[C@H](O)[C@@](C)(CO)[C@@H]5CC[C@]43C)[C@H]12 [Asiatic Acid] | 0.12 °C | -0.04 °C | 0.11 °C | -0.01 °C | 0.08 °C | 0.19 °C | 0.31 °C | -0.09 °C | 0.96 °C | 0.3 °C | 0.45 °C | 0.11 °C | -3.69 °C | 0.47 °C | 0.73 °C | 1.08 °C | -0.23 °C | 0.71 °C | 0.82 °C | 0.24 °C
10 | COc1ccc(COc2cc3oc(=O)c4cc(C(C)O)ccc4c3cc2OC)cc1 (stereo not given) [Palomid 529 (P529)] | -0.8 °C | 0.29 °C | 0.37 °C | -0.47 °C | 0.35 °C | 0.19 °C | 0.52 °C | 0.78 °C | 1.4 °C | 0.32 °C | 0.55 °C | 0.39 °C | -3.05 °C | 0.84 °C | 0.78 °C | 0.66 °C | 0.23 °C | 0.68 °C | 0.97 °C | 0.03 °C
11 | CC(C)(O)CNc1ncc(-c2ccnc(Nc3ccnc(Cl)c3)n2)c(CC2CC2)n1 | 2.85 °C | 0.6 °C | 0.19 °C | -0.18 °C | 0.11 °C | 0.3 °C | 0.65 °C | 3.2 °C | 1.45 °C | 0.65 °C | 0.07 °C | 7.44 °C | 0.09 °C | 0.75 °C | 0.41 °C | 0.5 °C | 4.77 °C | 0.62 °C | 0.78 °C | 0.71 °C
12 | N[C@@H]1CCCN(c2c(/C=C3\SC(=O)NC3=O)cccc2-c2ccccc2)C1 | 0.09 °C | -0.11 °C | 0.23 °C | -0.15 °C | 0.47 °C | 0.53 °C | 0.13 °C | 0.97 °C | 0.39 °C | 0.61 °C | 0.42 °C | 2.29 °C | -1.84 °C | 0.64 °C | 0.34 °C | -0.01 °C | -0.21 °C | 0.41 °C | 1.48 °C | 0.3 °C
